Bioassay records (PubChem)
Only some compounds are listed: those with a hit (about 1.6% of all), similar ones and a draw of the others.
KCNQ2 enhance: potentiators of rat KCNQ2 potassium channel; 0.54% of 310,000 active; Potassium voltage-gated channel subfamily KQT member 2 (Rattus norvegicus), O88943; B-score at 10 µM; CHO-K1 KCNQ2, FluxOR thallium flux fluorescence; active compounds read high;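 active = fluorescence ratio B-score at least 3 SD of library B-scores, with initial fluorescence B-score within 3 of them, cut at about 5.3 in these data; same plate scores as AID 2156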;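 also: B-score of peak minus minimum over baseline fluorescence ratio after K+ and Tl+ stimulus; positive B-score means potentiation of KCNQ2 with more thallium influx and brighter signal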
KCNQ2 block: rat KCNQ2 potassium channel inhibitors, primary screen, cell-based, CHO-K1, FluxOR thallium flux, B-score; 20 min; active compounds read low; 1.1% of 310,000 active; B-score at 10 µM;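 active = fluorescence ratio B-score at most minus 3 library SDs, with starting brightness B-score within 2 library SDs, cut at about -5.5 in these data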
Kir21 conf inh: mouse Kir2.1 channel blockers, retest, confirmation, cell-based, FluxOR thallium flux, duplicate; AID 2032, 2009; 41% of 2,300 active; Kir2.1-expressing cells, FluxOR thallium flux fluorescence; active compounds read low; Tl flux remaining, % of negative control (active compounds read low), % at 10 µM; shares compounds with KCNQ2 enhance;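 active = Primary-screen hit whose thallium flux fell at least 3 control SD below untreated wells in both duplicates, with normal baseline fluorescence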;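 also: 0% = blank wells without stimulus and 100% = stimulated no-compound controls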
HEK293 ctr: alters thallium flux in parental HEK293 cells, Kir2.1 counter-screen. FluxOR thallium flux fluorescence; 0% = unstimulated blank wells. shares compounds with KCNQ2 enhance. FluxOR signal as % of negative control (100 = no effect), % at 10 µM. 19% of 2,300 active;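 active = dye signal at least 3 control SD above or below untreated wells in both duplicates, raw fluorescence within 3, either direction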;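 also: percent is based on the flux ratio of peak minus minimum fluorescence over baseline F0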
CHO-K1 ctr: nonspecific thallium flux increase in parental CHO-K1, confirmation, counter-screen for KCNQ2 potentiator project, cell-based, FluxOR thallium flux, duplicate. shares compounds with KCNQ2 enhance. parental CHO-K1 cells, FluxOR thallium flux fluorescence; zero = vehicle mean+3SD, 100% = vehicle-minus-blank window. activity increase over 3SD of controls, % at 10 µM. 43% of 1,200 active;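 active = signal rise of at least 3 SD above the untreated control mean, in both duplicate wells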;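 also: counter screen of KCNQ2 potentiator hits so any rise reflects channel-independent effects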
KCNQ1 sel pot: human KCNQ1 channel potentiation off-target, confirmation, selectivity assay for KCNQ2 potentiator project, cell-based, CHO, FluxOR thallium flux; shares compounds with KCNQ2 enhance; CHO KCNQ1 stable, FluxOR thallium flux fluorescence; beyond 3SD, as % of vehicle-control signal; activation over 3SD threshold, % at 10 µM; 28% of 1,200 active; AID 2283, 2010;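 active = fluorescence ratio rise of at least 3 SD of vehicle wells above their mean, in both replicate wells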;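 also: 0% = vehicle mean plus 3 SD and 100% = vehicle minus unstimulated blank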
Target sequence (P51787 whole entry, looked up): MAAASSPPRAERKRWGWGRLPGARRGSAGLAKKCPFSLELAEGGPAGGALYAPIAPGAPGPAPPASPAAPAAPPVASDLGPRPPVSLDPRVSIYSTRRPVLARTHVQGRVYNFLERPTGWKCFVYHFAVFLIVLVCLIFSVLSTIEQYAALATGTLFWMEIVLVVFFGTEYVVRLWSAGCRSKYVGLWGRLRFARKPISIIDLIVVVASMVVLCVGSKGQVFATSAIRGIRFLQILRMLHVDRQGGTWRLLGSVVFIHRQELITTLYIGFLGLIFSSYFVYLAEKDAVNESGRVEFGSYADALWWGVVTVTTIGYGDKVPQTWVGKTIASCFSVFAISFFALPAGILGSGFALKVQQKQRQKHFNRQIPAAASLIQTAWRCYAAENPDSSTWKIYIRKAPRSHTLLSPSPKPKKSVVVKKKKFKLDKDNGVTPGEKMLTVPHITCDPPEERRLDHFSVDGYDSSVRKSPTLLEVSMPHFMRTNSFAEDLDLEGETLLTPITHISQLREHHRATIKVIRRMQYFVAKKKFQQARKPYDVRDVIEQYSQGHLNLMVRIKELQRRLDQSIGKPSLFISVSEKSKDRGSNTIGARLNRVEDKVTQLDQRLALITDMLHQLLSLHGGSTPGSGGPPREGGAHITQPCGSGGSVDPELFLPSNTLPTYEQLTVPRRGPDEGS
KCNQ2 pot confirm: rat KCNQ2 channel potentiators, confirmation, cell-based, CHO, FluxOR thallium flux, duplicate; shares compounds with KCNQ2 enhance; CHO-KCNQ2 cells, FluxOR thallium flux fluorescence; potentiation, less the hit threshold, % at 10 µM; 68% of 1,200 active;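 active = fluorescence ratio rising 3 SD or more over the vehicle control mean in both replicates, plus primary screen hit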;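 also: peak minus minimum thallium fluorescence divided by baseline after K/Tl stimulus; 0% = vehicle mean plus 3 SD and 100% = vehicle minus unstimulated blank difference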
Kir2-1 sel: mouse Kir2.1 channel activation off-target, confirmation, selectivity assay for KCNQ2 potentiator project, cell-based, HEK293, FluxOR thallium flux; shares compounds with KCNQ2 enhance; 2% of 1,200 active; activity over 3SD threshold, % at 10 µM; HEK293 Kir2.1, FluxOR thallium flux fluorescence;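 active = fluorescence ratio rise of at least 3 SD above the vehicle-control mean, seen in both replicates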;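 also: 0% = vehicle mean plus 3 SD and 100% = vehicle minus no-stimulus blank window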
KCNQ2 W236L MoA: potentiators of retigabine-insensitive KCNQ2 W236L, mechanism study for KCNQ2 potentiator project, cell-based, rat KCNQ2 W236L, CHO, automated patch clamp; shares compounds with KCNQ2 enhance; automated patch clamp current; current increase over 3SD of negative controls (%), active compounds read high, % at 25 µM; 10% of 940 active; AID 2558, 2010;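 active = current increase at least 3 SD of the untreated controls above them in both duplicate recordings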
* = called active by the depositor; i = inactive; . = not tested or not shown.

SMILES	KCNQ2 enhance	KCNQ2 block	Kir21 conf inh	HEK293 ctr	others
COCCNC(=O)/C(C#N)=C/c1ccc(OC(=O)c2cccs2)c(OC)c1	.	i	i	i
Cc1onc(-c2ccccc2)c1CNS(=O)(=O)c1ccc(F)cc1F	.	i	.	.
CC(C)/C(C=O)=C(/NC1CCCCC1)c1ccccc1	.	i	.	.
CC1CCC(NC(=O)c2ccc(NC(=O)CC3SC(N4CCCC4)=NC3=O)cc2)CC1 (configuration not stated)	.	i	.	.
COc1ccccc1NC1=C(NC(C)=O)C(=O)c2ccccc2C1=O	8.01*	i	i	i	CHO-K1 ctr=-27.3;KCNQ1 sel pot=-26.9;KCNQ2 pot confirm=4.8*;Kir2-1 sel=-32.5;KCNQ2 W236L MoA=i
Cc1cccc(C2NC(c3cccc(C)c3)C(C)C(=O)C2C)c1 (configuration not stated)	.	i	.	.
O=C(CCC(=O)N1CCSc2ccccc21)NC1CCCCC1	.	i	.	.
COc1ccc(S(=O)(=O)N2CCN(c3ccc(C)cc3C)CC2)cc1OC	.	i	.	.
CCCS(=O)(=O)N1CCCC(C(=O)Nc2ccc3c(c2)CCC3)C1 (configuration not stated)	0.34	i	.	.
CC(C)N(Cc1ccccc1)C(=O)CCc1ccccc1	.	i	.	.
Cc1ccc(S(=O)(=O)NNC(=O)NC23CC4CC(CC(C4)C2)C3)cc1	.	i	.	.
CSc1ccccc1Nc1ncnc(N)n1	0.23	i	.	.
COc1cccc(C(=O)NCc2ccco2)c1	8.95*	i	i	74.0%*	CHO-K1 ctr=-10.2;KCNQ1 sel pot=-11.9;KCNQ2 pot confirm=-30.7;Kir2-1 sel=-44.9
C=CCc1cc(OC)ccc1OCCOCCN1CCc2ccccc2C1	.	i	18.0%*	i
CCCOc1ccc(-c2nc(N3CCN(CC)CC3)c3ccccc3n2)cc1	.	i	.	.
CCCC(C(=O)Nc1ccncc1)c1ccccc1 (configuration not stated)	0.01	i	.	.
O=c1c(-c2cccc([N+](=O)[O-])c2)[n+]([O-])c2ccccc2n1O	1.16	i	.	.
COC(=O)c1ccc(NC(=O)c2cc[n+](Cc3ccccc3)cc2)cc1	.	i	.	.
Cc1ccc(S(=O)(=O)NC(C(=O)OCC(=O)NC(=O)c2cccn2C)C(C)C)cc1 (configuration not stated)	0.09	i	.	.
COc1ccc(S(=O)(=O)N(CC(=O)N/N=C/c2cccs2)c2cc(C)cc(C)c2)cc1OC	.	i	.	.
CCOC(=O)CN1C(=O)N[C@H](c2ccc(Br)cc2)C(C(C)=O)=C1C	0.07	i	.	.
CN(C)c1cccc(C(=O)OCC(=O)Nc2ccccc2-c2ccccc2)c1	0.47	i	.	.
O=C(Cc1ccc(Cl)cc1)Nc1ccc(Br)cc1	3.19	i	.	.
O=C(Nc1cccnc1)c1ccc(Cl)c(Cl)c1	8.08*	i	i	i	CHO-K1 ctr=18.0*;KCNQ1 sel pot=-5.6;KCNQ2 pot confirm=21.0*;Kir2-1 sel=-32.1;KCNQ2 W236L MoA=10.8%*
CC12CCC(=O)N1C(C(=O)NCCc1ccccc1)CS2 (configuration not stated)	.	i	.	.
SMILES	KCNQ2 enhance	KCNQ2 block	Kir21 conf inh	HEK293 ctr	others
COc1ccc(CN(C)C(=O)c2ccc(COc3ccccc3)cc2)c(OC)c1	.	i	.	.
O=[N+]([O-])c1cccc(S(=O)(=O)Nc2nc3ccccc3nc2Nc2cccc(S(=O)(=O)N3CCCCC3)c2)c1	8.22*	i	i	i	CHO-K1 ctr=-13.2;KCNQ1 sel pot=16.9*;KCNQ2 pot confirm=-26.4;Kir2-1 sel=-39.0
Cn1c(CNc2ccc(Cl)cc2)nc2ccccc21	.	i	.	.
N#Cc1c(N2CCN(C(=O)c3ccccc3)CC2)nc(-c2ccccc2)c2c1CCCC2	.	i	.	.
c1ccc(C[n+]2c(-c3ccccc3)csc2Nc2ccccc2)cc1	.	i	.	.
CN(Cc1c(C(=O)N(C)Cc2ccccc2)nc2ccccn12)CC1Cc2ccccc2O1 (configuration not stated)	.	i	.	.
COc1ccccc1N(C(=O)c1cncc(Br)c1)c1nc(-c2ccc(C)cc2)cs1	.	i	.	.
CCCCOCCCNc1ncnc2c1[nH]c1ccccc12	.	i	44.5%*	i
O=C(CC1C(=O)NCCN1Cc1ccc(Cl)c(F)c1)NC1CCCCC1 (configuration not stated)	.	i	.	.
COc1ccc(Nc2nc(N3CCCCC3)c3ccccc3n2)cc1	.	i	.	.
Cc1ccc(CNC(=S)NC2CCCCC2)cc1	6.39*	i	i	i	CHO-K1 ctr=-6.4;KCNQ1 sel pot=-15.5;KCNQ2 pot confirm=7.2*;Kir2-1 sel=-48.0;KCNQ2 W236L MoA=i
CCCn1c(N)c(N(CCOC)C(=O)CSCC(=O)Nc2ccc(OC)cc2)c(=O)[nH]c1=O	.	i	.	.
CCOc1ccc(-n2cc(-c3ccccc3)c3c(=S)nc[nH]c32)cc1	6.9*	i	i	148.0%*	CHO-K1 ctr=11.3*;KCNQ1 sel pot=-16.4;KCNQ2 pot confirm=0.0*;Kir2-1 sel=-27.2;KCNQ2 W236L MoA=i
Cc1cc(C)c(NC(=O)CS)c(Cl)c1	20.2*	i	i	i	CHO-K1 ctr=-16.0;KCNQ1 sel pot=-1.5;KCNQ2 pot confirm=95.2*;Kir2-1 sel=-39.8;KCNQ2 W236L MoA=i
COc1ccccc1Cn1c(=S)[nH]c2ccc(F)cc2c1=O	.	i	.	.
O=C(c1ccc(Cl)c(S(=O)(=O)N2CCCC2)c1)N1CCN(c2ccccn2)CC1	0.71	i	.	.
O=C(CSc1cccc[n+]1[O-])Nc1cccc(Oc2ccccc2)c1	0.97	i	.	.
COc1cc(/C=N/N2CCN(Cc3ccc(C)cc3)CC2)cc(OC)c1O	.	i	.	.
